Values without a mark were called inactive. Entries that show only a call come without a potency. Calls of active or inactive are those of the source. Unless noted, calls come from the whole dose curve; as a rule, active = well fitted curve in the direction sought with a large enough effect in the repeat runs; inconclusive = weak or mixed curves; inactive = no such curve, though single readings can be large; an effect the other way counts as inactive or inconclusive.
Key:
[1] = qHTS assay to identify small molecule antagonists of the thyroid receptor (TR) signaling pathway (AID 743065); note: nearly all actives have a fitted effect of over 55% in size; note: potency is the fitted concentration of half-maximal effect
In short: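 Antagonism measured as loss of luciferase signal in GH3 cells stably carrying a TRE-luciferase reporter, co-treated with compound and T3 (1 nM final) for 23.5 h at 37 C. Viability was read in the same well by CellTiter-Fluor.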

[2] = system: thyroid hormone receptor (rat, GH3 cells); test: qHTS assay to identify small molecule agonists of the thyroid receptor (TR) signaling pathway (AID 743066; calls by dose curve)
[3] = qHTS assay to identify small molecule antagonists of the estrogen receptor alpha (ER-alpha) signaling pathway using the BG1 cell line - cell viability counter screen (AID 743081);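 note: compound given together with 17beta-estradiol as the ER stimulus; nearly all actives have a fitted effect of over 45% in size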; note: potency is the fitted concentration of half-maximal effect
Aromatase (Homo sapiens) = Aromatase (Homo sapiens) (UniProt P11511); test: qHTS assay to identify aromatase inhibitors (AID 743083); note: nearly all actives have a fitted effect of over 55% in size; note: potency is the fitted concentration of half-maximal effect
Aromatase (Homo sapiens), sequence (P11511 whole entry, looked up): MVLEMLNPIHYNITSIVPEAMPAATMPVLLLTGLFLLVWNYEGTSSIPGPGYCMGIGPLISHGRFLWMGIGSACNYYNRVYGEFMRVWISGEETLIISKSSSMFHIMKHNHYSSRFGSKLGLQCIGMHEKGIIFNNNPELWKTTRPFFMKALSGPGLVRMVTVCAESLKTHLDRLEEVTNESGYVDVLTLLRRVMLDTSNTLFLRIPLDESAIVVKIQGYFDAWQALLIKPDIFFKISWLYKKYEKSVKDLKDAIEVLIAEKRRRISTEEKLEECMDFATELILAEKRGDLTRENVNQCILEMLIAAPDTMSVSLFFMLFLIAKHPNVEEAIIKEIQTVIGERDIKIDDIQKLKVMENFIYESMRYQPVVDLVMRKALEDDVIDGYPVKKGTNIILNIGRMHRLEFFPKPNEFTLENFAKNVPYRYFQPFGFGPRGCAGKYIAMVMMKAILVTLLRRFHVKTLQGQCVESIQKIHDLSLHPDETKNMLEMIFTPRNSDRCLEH

[4] = qHTS assay to identify aromatase inhibitors - cell viability counter screen (AID 743084);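 note: cells stimulated with testosterone during compound exposure; nearly all actives have a fitted effect of over 55% in size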; note: potency is the fitted concentration of half-maximal effect
[5] = qHTS assay to identify small molecule antagonists of the estrogen receptor alpha (ER-alpha) signaling pathway - cell viability counter screen (AID 743074; calls by dose curve;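 note: HEK293 cells carrying ER-alpha-UAS-bla reporter stimulated with 17beta-estradiol; nearly all actives have a fitted effect of over 45% in size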)
[6] = biological target: Estrogen receptor (Homo sapiens) (UniProt P03372); test: qHTS assay to identify small molecule antagonists of the estrogen receptor alpha (ER-alpha) signaling pathway (AID 743069; active = well fitted curve in the direction sought with a large enough effect in the signal ratio in the repeat runs, not every such curve was filed as active; inconclusive = weak or mixed curves, or effect the other way; inactive = no such curve, though single readings can be large or run the other way; the % refers to the signal ratio)
Estrogen receptor (Homo sapiens), sequence (P03372 whole entry, looked up): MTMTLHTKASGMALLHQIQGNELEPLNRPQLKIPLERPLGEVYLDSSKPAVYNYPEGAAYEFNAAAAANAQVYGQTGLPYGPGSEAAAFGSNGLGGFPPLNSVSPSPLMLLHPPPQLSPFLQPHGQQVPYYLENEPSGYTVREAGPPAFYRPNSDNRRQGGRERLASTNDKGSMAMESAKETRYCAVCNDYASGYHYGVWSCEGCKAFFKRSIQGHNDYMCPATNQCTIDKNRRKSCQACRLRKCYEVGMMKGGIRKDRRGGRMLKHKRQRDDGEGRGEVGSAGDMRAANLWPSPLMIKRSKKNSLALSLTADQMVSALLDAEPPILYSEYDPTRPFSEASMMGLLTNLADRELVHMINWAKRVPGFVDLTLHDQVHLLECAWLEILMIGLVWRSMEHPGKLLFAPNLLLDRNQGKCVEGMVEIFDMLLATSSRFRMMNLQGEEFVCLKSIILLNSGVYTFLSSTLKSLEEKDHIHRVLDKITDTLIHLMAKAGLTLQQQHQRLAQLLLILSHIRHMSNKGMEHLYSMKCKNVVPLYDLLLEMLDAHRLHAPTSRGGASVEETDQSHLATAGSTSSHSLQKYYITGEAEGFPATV
In short: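 Antagonist mode: compounds in DMSO were co-added with 17beta-estradiol to ER-alpha-bla HEK293 cells (2% charcoal-stripped serum) and left 18 h at 37C. Reporter inhibition was measured as FRET fluorescence after 2 h LiveBLAzer substrate at room temperature.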

[7] = biological target: Estrogen receptor (Homo sapiens) (UniProt P03372); test: qHTS assay to identify small molecule agonists of the estrogen receptor alpha (ER-alpha) signaling pathway (AID 743075; calls by dose curve;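 note: HEK293 GripTite cells with ER-alpha and UAS-driven beta-lactamase reporter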; note: potency is the fitted concentration of half-maximal effect)
[8] = biological target: Estrogen receptor (Homo sapiens) (UniProt P03372); test: qHTS assay to identify small molecule agonists of the estrogen receptor alpha (ER-alpha) signaling pathway using the BG1 cell line (AID 743079); details: BG1Luc4E2 cells, ERE-luciferase agonist, 22 h; note: nearly all actives have a fitted effect of over 20% in size; note: potency is the fitted concentration of half-maximal effect
[9] = qHTS assay to identify small molecule antagonists of the estrogen receptor alpha (ER-alpha) signaling pathway using the BG1 cell line (AID 743080; calls by dose curve;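 note: BG1 cells stimulated with 17beta-estradiol alongside compound; nearly all actives have a fitted effect of over 25% in size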)
In short: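 BG1-Luc-4E2 cells (endogenous full-length ER-alpha, stable 4×ERE-luciferase) were starved 5 days in phenol-red-free medium with 10% charcoal-stripped FBS, plated 24 h, then given compound plus 17beta-estradiol for 21.5 h at 37 C; ONE-Glo luminescence read after 30 min.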

SMILES	Potency [1]	Potency [2]	Potency [3]	Potency (Aromatase (Homo sapiens))	Potency [4]	Potency [5]	Potency [6]	Potency [7]	activation ([8]; at 70.3 µM (top of the series))	Potency [9]	Potency [8]	activation ([8]; at 95 µM (top of the series))
CN1COCN(Cc2cnc(Cl)s2)/C1=N\[N+](=O)[O-]	inactive	inactive	inactive	inactive	inactive	–	–	–	–	–	–	–
CCCCCCCCBr	–	–	inactive	inactive	inactive	inactive	–	–	–	–	–	–
CCOc1cc(OP(=S)(OC)OC)nc(CC)n1	–	–	inactive	inactive	inactive	inactive	inactive	inactive	-2.44%	inactive	–	–
CN1C(=O)COc2c(C(=O)NC3CN4CCC3CC4)cc(Cl)cc21 (centres undefined)	–	inactive	–	inactive	inactive	inactive	inactive	inactive	18.3%	inactive	–	–
O=C(O)C(F)(F)C(F)(F)C(F)(F)C(F)(F)C(F)(F)C(F)(F)F	inactive	inactive	inactive	inactive	inactive	–	–	–	–	–	–	–
Oc1ccc(Cc2ccc(O)cc2)cc1	inactive	–	inactive	inactive	inactive	inactive	inactive	15.6 µM [inconclusive] (active)	–	inactive	2.45 µM (active)	–
Oc1ccc2c3c1O[C@H]1[C@@H](O)C=C[C@H]4[C@@H](C2)NCC[C@@]341	inactive	inactive	–	inactive	inactive	inactive	–	–	–	–	–	–
O=C(NC(=O)c1c(F)cccc1F)Nc1cc(Cl)c(F)c(Cl)c1F	–	–	inactive	inactive	inactive	inactive	inactive	inactive	11.8%	inactive	–	–
C[N+]1(C)CCCCC1	inactive	–	inactive	inactive	inactive	inactive	–	–	–	–	–	–
CC(C)C(C)(N)C#N (centres undefined)	inactive	inactive	inactive	inactive	inactive	–	–	–	–	–	–	–
C=C(Cl)CSC(=S)N(CC)CC	–	inactive	inactive	26.6 µM (active)	18.8 µM (active)	inactive	–	–	–	–	–	–
NNCc1ccccc1	–	–	inactive	inactive	inactive	inactive	–	inactive	–	–	62.3 µM (active)	–
CC(C)c1ccc(O)cc1	inactive	inactive	inactive	inactive	inactive	inactive	–	–	–	–	–	–
c1ccc2c(c1)CCNC2	–	–	inactive	inactive	inactive	inactive	–	–	–	–	–	–
C[C@H](CN1CCOCC1)C(C(=O)N1CCCC1)(c1ccccc1)c1ccccc1	–	inactive	–	inactive	inactive	–	inactive	inactive	–	inactive	–	-2.63%
CCN[C@H](C)Cc1cccc(C(F)(F)F)c1	–	inactive	inactive	inactive	inactive	inactive	inactive	inactive	-8.58%	inactive	–	–
C=CCc1cc(OC)c2c(c1)OCO2	inactive	inactive	inactive	inactive	inactive	–	–	–	–	–	–	–
C[C@]12C=CC(=O)C=C1CC[C@@H]1[C@@H]2CC[C@@]2(C)[C@H]1CC[C@]2(C)O	–	inactive	inactive	inactive	inactive	inactive	–	0.425 µM [inconclusive] (active)	–	inactive	0.15 µM (active)	–
CON(C)C(=O)Nc1ccc(Br)c(Cl)c1	–	inactive	inactive	inactive	inactive	inactive	–	–	–	–	–	–
C#CCOC(=O)/C=C(C)/C=C/CC(C)CCCC(C)C (centres undefined)	–	–	inactive	inactive	inactive	inactive	inactive	inactive	–	inactive	–	–

SMILES	Potency [1]	Potency [2]	Potency [3]	Potency (Aromatase (Homo sapiens))	Potency [4]	Potency [5]	Potency [6]	Potency [7]	activation ([8]; at 70.3 µM (top of the series))	Potency [9]	Potency [8]	activation ([8]; at 95 µM (top of the series))
CC[C@H](O)C(C[C@H](C)N(C)C)(c1ccccc1)c1ccccc1	–	–	inactive	inactive	inactive	inactive	inactive	inactive	–	inactive	–	-12.1%
Cn1c(CCCC(=O)O)nc2cc(N(CCCl)CCCl)ccc21	–	inactive	1.06 µM (active)	inactive	inactive	inactive	inactive	inactive	-7.85%	inactive	–	–
O=C(Cl)OCc1ccccc1	–	–	inactive	inactive	inactive	inactive	inactive	inactive	–	inactive	–	-4.92%
O=C1CCCCC1Cl (centres undefined)	inactive	inactive	inactive	inactive	inactive	–	–	–	–	–	–	–
CCCOC(=O)Cc1ccc(OCC(=O)N(CC)CC)c(OC)c1	inactive	inactive	–	inactive	inactive	inactive	–	–	–	–	–	–
CCOC(=O)c1ncn2c1CN(C)C(=O)c1c(I)cccc1-2	–	inactive	inactive	inactive	inactive	inactive	inactive	inactive	-3.09%	inactive	–	–
CCN[C@@H](C)Cc1cccc(C(F)(F)F)c1	–	inactive	inactive	inactive	inactive	inactive	inactive	inactive	-18%	inactive	–	–
C=CC=O	–	–	inactive	inactive	inactive	inactive	–	–	–	–	–	–
CC[C@@H](CO)NC(=O)[C@@H]1C=C2c3cccc4c3c(cn4C)C[C@H]2N(C)C1	–	inactive	inactive	inactive	–	inactive	–	inactive	13.7%	inactive	–	–
C=C1CC[C@@]2(O)[C@H]3Cc4ccc(O)c5c4[C@@]2(CCN3CC2CC2)[C@H]1O5	–	–	inactive	inactive	inactive	inactive	–	–	–	–	–	–
CCCCCCCCSC(=O)Oc1cc(Cl)nnc1-c1ccccc1	–	inactive	inactive	inactive	inactive	inactive	–	inactive	3.18%	inactive	–	–
N#CC(Br)(Br)C(N)=O	inactive	–	inactive	–	inactive	inactive	–	–	–	–	–	–
CC(C)(O)C(Cl)(Cl)Cl	–	–	–	inactive	inactive	–	inactive	inactive	7.26%	inactive	–	–
CCCOc1nn(C(=O)NS(=O)(=O)c2ccccc2C(=O)OC)c(=O)n1C	inactive	inactive	inactive	inactive	inactive	–	–	–	–	–	–	–
CCC1(c2cccc(O)c2)CCCCN(C)C1 (centres undefined)	inactive	inactive	–	inactive	inactive	inactive	–	–	–	–	–	–
CCc1cc(OC)c(C[C@H](C)N)cc1OC	31.9 µM (active)	inactive	–	inactive	inactive	inactive	–	–	–	–	–	–
COC1=CC(=O)O[C@@H](/C=C/c2ccccc2)C1	inactive	inactive	inactive	inactive	inactive	–	–	–	–	–	–	–
Cc1ccc(S(=O)(=O)N[C@@H](CCCCN)C(=O)CCl)cc1	13.3 µM (active)	–	–	inactive	–	inactive	inactive	–	–	–	–	–
C#CC(C)(C)O	inactive	inactive	inactive	inactive	inactive	–	–	–	–	–	–	–

— PubChem BioAssay (Tox21)
